Screens as filed in PubChem.
HSP90 refold inh – blocks HSP90-mediated luciferase refolding in reticulocyte lysate | Rabbit reticulocyte lysate, luciferase refolding luminescence, 3 h | inhibition, % at 5.6 µM | hit rate 0.91% among 290,000;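 active = inhibition above the screen-wide mean plus 3 SD, computed separately per campaign, cut at about 16% in these data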;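 note: 0% = DMSO wells and 100% = 60 µM geldanamycin wells; inhibitors lower the luminescence because luciferase stays unfolded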
PPC-1+TRAIL kill – kills PPC-1 cancer cells in the presence of TRAIL | PPC-1 cells + TRAIL, ATPLite viability luminescence | cell killing (% activity), % at 4 µM or 5 µM | hit rate 0.41% among 220,000;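 active = cell killing above 50% in the first pass at 4 µM, then a duplicate retest at 5 µM averaging 50% or more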;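 note: plate controls were cells with TRAIL plus DMSO for no effect and medium-only wells lacking cells for full effect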
TROY signal inh – inhibitors of TROY-dependent NF-kB signaling; Q293 LMP1-TROYcd NF-kB luciferase reporter, 4 h; inhibition, % at 10 µM; hit rate 0.98% among 360,000;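 active = compounds whose plate-normalised and pattern-corrected inhibition of the luciferase reporter signal at the single screening dose is 50% or more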
TWEAK-Fn14 inh – blocks TWEAK-Fn14 interaction in a reporter cell assay; TWEAK-stimulated Fn14 reporter cells, luciferase luminescence, 8 h; inhibition, % at 10 µM; hit rate 2% among 360,000; AID 1159606; in the data active = inhibition above about 50%
Platelet DG rel – modulates dense granule release in human platelets. human platelet-rich plasma, SFLLRN dense granule ATP release, luminescence. hit rate 0.22% among 300,000. AID 1663. inhibition, %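 (compounds screened at 7.5 µM in platelet-rich plasma)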;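 active = mean replicate score, as percent of positive control, at or above 50; inconclusive = mean below 50 but at least one replicate at or above 50; inactive = mean and every replicate below 50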
C8 TRAIL sens – caspase-8 TRAIL sensitization. inhibition (viability loss, TRAIL sensitization), % at 10 µM. hit rate 1% among 360,000. NB7+C8 cells + TRAIL, ATPlite viability luminescence;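 active = compounds causing at least 50% loss of cell viability in the single-dose screen, relative to plate controls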
The depositor's hits bear a star; ? = inconclusive; / = no result given. The list is not random: actives were taken first. Their share in the collection is about 3.5%.

SMILES	HSP90 refold inh	PPC-1+TRAIL kill	TROY signal inh	TWEAK-Fn14 inh	Platelet DG rel	C8 TRAIL sens
COCCNC(=O)c1cc(-c2ccc3c(c2)OCO3)on1	5	17	-23	29	10	40
O=C(Nc1ccc(Cl)cc1)Nc1ccc2c(c1)OCO2	2	/	-11	18	-9	20
N#CCCC1(CCC#N)c2ccccc2C(=O)c2ccccc21	/	/	-11	-1	/	1
Cc1ccc(Nc2nc(CSc3nnnn3C)cs2)cc1	1	30	33	63*	2	51*
Cc1cc2c(cc1S(=O)(=O)CCC(=O)Nc1cccc(C(F)(F)F)c1)OCC(=O)N2	-5	/	-3	-8	0	9
Cn1c(=O)c2c(nc(NCc3ccco3)n2C/C=C/c2ccccc2)n(C)c1=O	/	14	41	55*	74*	39
NNc1nc(-c2ccccc2)nc2sc3c(c12)CCCC3	8	21	72*	79*	-3	64*
COc1ccc(/C=C2\CCc3ccccc3C2=O)cc1O	4	/	31	74*	43	66*
CCc1nc(N)nc(N)c1-c1ccc(Cl)c(N=[N+]=[N-])c1	/	/	15	0	/	83*
Cc1cc(C)n2nc(-c3ccccc3)cc2n1	-1	11	-33	5	11	22
CCOC(=O)C(=O)NC1CC=CCC1c1ccc2c(c1)OCO2 (stereo not given)	/	/	-3	2	/	-5
Cn1c(CCNS(=O)(=O)c2ccccc2)nnc1SCc1cccnc1	-3	/	-8	-8	9	6
O=C(CNC(=O)c1ccccc1Br)N/N=C/c1cc(Br)ccc1O	1	28	-2	10	-3	43
COc1ccccc1OCCCC(=O)Nc1nccs1	-3	13	-59	-5	1	4
Cc1c2cnn(CC(=O)N3CCOCC3)c(=O)c2c(C)n1Cc1ccc(F)cc1	/	/	6	7	/	-15
Cc1nc2sccn2c(=O)c1S(=O)(=O)NCc1ccccc1	1	/	1	1	2	0
COc1ccc(CCC(=O)NNC(=O)c2ccc(F)cc2)cc1	0	/	-1	53*	10	-12
N#C/C(=C\c1ccc(O)c([N+](=O)[O-])c1)c1nc2ccccc2s1	3	18	50*	53*	8	2
CCc1ccc(-c2nc(CN3CCC(C(=O)N4CCN(c5ccccn5)CC4)CC3)c(C)o2)cc1	2	8	2	35	/	34
CC(C)Cn1c(N)c(C(=O)CSc2ccc3c(c2)OCCO3)c(=O)n(C)c1=O	-1	3	50	69*	-1	31
N/C(CCS(=O)(=O)c1ccc(Cl)cc1)=N\OC(=O)c1ccccc1C(F)(F)F	-1	31	-31	-24	-7	55*
CN(C)/C=C(/C(=O)c1ccccc1Cl)S(=O)(=O)c1ccccc1	2	/	-16	-16	-8	-5
COC(=O)c1ccc(COc2ccc(C=O)cc2)o1	0	/	-24	19	11	-6
COc1ccc(-c2nnc(SCC(=O)c3[nH]c(C)c(C(C)=O)c3C)o2)cc1	3	10	22	30	/	48*
CCN(CC)c1nc(Oc2ccc(C(=O)NN)cc2)nc(Oc2ccc(C(=O)NN)cc2)n1	6	/	53*	-25	-2	-9
SMILES	HSP90 refold inh	PPC-1+TRAIL kill	TROY signal inh	TWEAK-Fn14 inh	Platelet DG rel	C8 TRAIL sens
CCOCCCNC(=O)c1ccc(N2CC3CC(C2)c2cccc(=O)n2C3)c(NC(=O)Nc2cccc(OC)c2)c1 (stereo not given)	-6	/	-8	0	9	-2
O=C(COC(=O)c1ccc[nH]c1=O)Nc1ccc(N2CCCCC2)cc1	/	/	56*	88*	/	29
Clc1ccc(-c2nc3n(n2)Cc2ccccc2-3)cc1	2	22	-34	52*	29	59*
Oc1ccc(Nc2nc(-c3ccccc3)nc3ccccc23)cc1	-5	/	6	27	0	-8
COc1ccc(N(CC(=O)NC2CCCCC2)C(=O)CNC(=O)c2cccs2)cc1OC	1	/	16	15	0	-16
O=C(CCCN1C(=O)/C(=C/c2ccccc2Cl)SC1=S)NNC(=O)c1ccccc1	0	1	57*	70*	0	28
Cc1ccc(C)c(OCC(=O)Nc2cccc(C(=O)O)c2)c1C	1	4	-29	-19	-1	-8
COc1ccccc1N(C)S(=O)(=O)c1ccc(C(=O)OCC(=O)NCCC2=CCCCC2)cc1	0	9	31	54*	-4	-4
O=C(CCNC(=O)c1ccccc1Cl)Nc1nc(-c2ccc3ccccc3c2)cs1	-4	24	34	53*	5	6
CC(C)c1ccc(/C=N/NC(=O)c2cccc(S(=O)(=O)N3CCOCC3)c2)cc1	-1	26	-10	10	-1	6
CCCCCc1c(-c2ccccc2OC)ncn1CCc1ccccc1OC	/	/	56*	52*	/	41
COC(=O)c1ccccc1NC(=S)NC(=O)c1cccc2ccccc12	-1	-2	27	60*	0	8
CC(=O)Nc1ccc(NC(=O)C2CC(=O)N(C(C)C)C2)cc1 (stereo not given)	0	/	-13	2	-2	-9
O=[N+]([O-])c1ccc(S(=O)Cc2ccccc2)c([N+](=O)[O-])c1 (stereo not given)	/	/	74*	42	/	66*
COc1ccc(Nc2cc3n(c(=O)n2)CCc2cc(OC)c(OC)cc2-3)cc1	2	/	16	-43	61*	4
Cc1ccc2[nH]c(CNC(=O)C3CCCCC3)cc2c1	3	/	53*	72*	2	-16
Cn1c(NCC(O)c2ccccc2)nc2c1c(=O)n(Cc1ccc(Cl)c(Cl)c1)c(=O)n2C (stereo not given)	-1	/	54*	49	-1	2
CC(C)(C)CNC(=O)C1(C)CCN1C(=O)Cc1ccc(-c2ccccc2)cc1 (stereo not given)	/	/	6	67*	/	3
O=C(O)/C=C1\NC(=O)c2ccccc21	6	11	-1	7	8	-3
COc1ccc(-c2cn[nH]c2-c2ccc(OCc3ccc([N+](=O)[O-])cc3)cc2O)cc1OC	6	16	50	83*	1	12
O=C(CC[C@H]1O[C@@H](n2cnc3c(NC(=O)c4ccccc4)ncnc32)[C@H](O)[C@@H]1O)NCc1ccccn1	/	/	11	-21	/	-31
C=C(C(=O)c1ccccc1)C(C(=C)C(=O)c1ccccc1)c1ccc(OC)cc1	2	13	6	93*	-1	-19
S=C(NCc1ccccc1)Nc1cccc2ccccc12	4	/	-18	-24	18	14
CCOC(=O)c1ccccc1NC(=O)C1CCN(c2ncnc3sc(C)c(C)c23)CC1	/	/	1	-22	-3	10
Oc1cccc2cc(Nc3ccccc3)cnc12	/	/	14	100*	/	-4
